Laboratory results from PubChem BioAssay AID1159580 (chemical genetic matrix, 2015).
Out of some 5,500 compounds screened, about 2,000 (36%) were called active. Roughly 18% stayed inconclusive and do not appear here. No stated cut-off is given here; in the data, active means normalized growth mostly below about 0.91 (no sharp cut-off); inconclusive means no clear call, values can overlap the other calls; inactive means mostly above about 0.92. The list shows a part of the results.

Test: chemical genetic growth profiling, strain panel (AID 1159580);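 further: tested at 20 µM; growth read once vehicle control cultures reached saturation at 30 °C; 1 = growth at the plate median or of vehicle wells; lower values mean less growth of the strain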
Settings: growth OD

Measured: normalized growth

CCCC(=O)Nc1ccc(OCC(O)CNC(C)C)c(C(C)=O)c1 (configuration not stated)
inactive: S. cerevisiae deletion strains, locus YJR075W, strain HOC1, active compounds read low 1.03 | S. cerevisiae deletion strains, locus YKL009W, strain mrt4, active compounds read low 1.02 | S. cerevisiae deletion strains, locus YKL068W, active compounds read low 1.02 | S. cerevisiae deletion strains, locus YKL085W, strain MDH1 (second series), active compounds read low 1.01 | S. cerevisiae deletion strains, locus YKL085W, strain MDH1, active compounds read low 1.01 | S. cerevisiae deletion strains, locus YKL160W, strain elf1, active compounds read low 1.02 | S. cerevisiae deletion strains, locus YKL190W, strain CNB1, active compounds read low 1.01 | S. cerevisiae deletion strains, locus YKR001C, strain vps1, active compounds read low 1.04 | S. cerevisiae deletion strains, locus YKR026C, strain gcn3, active compounds read low 1.01 | S. cerevisiae deletion strains, locus YKR091W, strain srl3, active compounds read low 1 | S. cerevisiae deletion strains, locus YLL001W, strain dnm1, active compounds read low 1.02 | S. cerevisiae deletion strains, locus YLL026W, active compounds read low 1.01 | S. cerevisiae deletion strains, locus YLL041C, strain sdh2, active compounds read low 1.01 | S. cerevisiae deletion strains, locus YLR027C, strain aat2, active compounds read low 1.01 | S. cerevisiae deletion strains, locus YLR039C, strain RIC1, active compounds read low 1.06 | S. cerevisiae deletion strains, locus YLR058C, strain SHM2, active compounds read low 1.01 | S. cerevisiae deletion strains, locus YLR102C, strain apc9, active compounds read low 1.01 | S. cerevisiae deletion strains, locus YLR113W, strain HOG1, active compounds read low 0.999 | S. cerevisiae deletion strains, locus YLR221C, strain rsa3, active compounds read low 1.01 | S. cerevisiae deletion strains, locus YLR258W, strain gsy2, active compounds read low 1.02 | S. cerevisiae deletion strains, locus YLR262C, strain YPT6 (second series), active compounds read low 1.02 | S. cerevisiae deletion strains, locus YLR262C, strain YPT6, active compounds read low 1.02 | S. cerevisiae deletion strains, locus YLR268W, strain sec22, active compounds read low 1.05 | S. cerevisiae deletion strains, locus YLR320W, strain mms22, active compounds read low 1 | S. cerevisiae deletion strains, locus YLR330W, strain CHS5, active compounds read low 1.01 | S. cerevisiae deletion strains, locus YLR342W, strain FKS1 (second series), active compounds read low 1 | S. cerevisiae deletion strains, locus YLR342W, strain FKS1, active compounds read low 1.01 | S. cerevisiae deletion strains, locus YLR357W, strain rsc2, active compounds read low 0.97 | S. cerevisiae deletion strains, locus YLR370C, strain arc18, active compounds read low 1.02 | S. cerevisiae deletion strains, locus YLR371W, strain rom2, active compounds read low 1.02 | S. cerevisiae deletion strains, locus YLR384C, strain iki3, active compounds read low 1.01 | S. cerevisiae deletion strains, locus YLR418C, strain cdc73, active compounds read low 1.05 | S. cerevisiae deletion strains, locus YML016C, strain PPZ1, active compounds read low 1.01 | S. cerevisiae deletion strains, locus YML032C, strain rad52, active compounds read low 1.02 | S. cerevisiae deletion strains, locus YML120C, strain ndi1, active compounds read low 0.999 | S. cerevisiae deletion strains, locus YML124C, strain tub3, active compounds read low 1.02 | S. cerevisiae deletion strains, locus YMR058W, strain fet3, active compounds read low 1 | S. cerevisiae deletion strains, locus YMR078C, strain ctf18, active compounds read low 1.02 | S. cerevisiae deletion strains, locus YMR125W, strain sto1, active compounds read low 1 | S. cerevisiae deletion strains, locus YMR129W, active compounds read low 1.01 | S. cerevisiae deletion strains, locus YMR205C, strain PFK2, active compounds read low 1 | S. cerevisiae deletion strains, locus YMR223W, strain ubp8, active compounds read low 1 | S. cerevisiae deletion strains, locus YMR231W, strain pep5, active compounds read low 1.02 | S. cerevisiae deletion strains, locus YMR263W, strain SAP30, active compounds read low 1.02 | S. cerevisiae deletion strains, locus YMR307W, strain GAS1, active compounds read low 1.03 | S. cerevisiae deletion strains, locus YNL067W, strain RPL9B, active compounds read low 1.03 | S. cerevisiae deletion strains, locus YNL071W, strain lat1, active compounds read low 1.02 | S. cerevisiae deletion strains, locus YNL128W, strain TEP1, active compounds read low 1.01 | S. cerevisiae deletion strains, locus YNL153C, strain GIM3, active compounds read low 1.02 | S. cerevisiae deletion strains, locus YNL183C, strain NPR1, active compounds read low 0.97 | S. cerevisiae deletion strains, locus YNL209W, strain ssb2, active compounds read low 1.04 | S. cerevisiae deletion strains, locus YNL233W, strain BNI4, active compounds read low 1.01 | S. cerevisiae deletion strains, locus YNL248C, strain rpa49, active compounds read low 1.03 | S. cerevisiae deletion strains, locus YNL250W, strain rad50, active compounds read low 1.01 | S. cerevisiae deletion strains, locus YNL271C, strain bni1, active compounds read low 1.02 | S. cerevisiae deletion strains, locus YNL298W, strain CLA4, active compounds read low 1.02 | S. cerevisiae deletion strains, locus YNL307C, strain MCK1, active compounds read low 1.02 | S. cerevisiae deletion strains, locus YNL322C, strain KRE1 (second series), active compounds read low 1.03 | S. cerevisiae deletion strains, locus YNL322C, strain KRE1, active compounds read low 1.01 | S. cerevisiae deletion strains, locus YNR049C, strain mso1, active compounds read low 1.01 | S. cerevisiae deletion strains, locus YNR052C, strain pop2, active compounds read low 1.02 | S. cerevisiae deletion strains, locus YOL006C, strain TOP1, active compounds read low 1.07 | S. cerevisiae deletion strains, locus YOL012C, strain htz1 0.744 | S. cerevisiae deletion strains, locus YOL147C, strain pex11, active compounds read low 1.02 | S. cerevisiae deletion strains, locus YOR001W, strain rrp6, active compounds read low 1.01 | S. cerevisiae deletion strains, locus YOR061W, strain CKA2, active compounds read low 1.01 | S. cerevisiae deletion strains, locus YOR069W, strain VPS5, active compounds read low 1.01 | S. cerevisiae deletion strains, locus YOR070C, strain gyp1, active compounds read low 1.02 | S. cerevisiae deletion strains, locus YOR080W, strain dia2, active compounds read low 1.02 | S. cerevisiae deletion strains, locus YOR083W, strain WHI5, active compounds read low 0.988 | S. cerevisiae deletion strains, locus YOR106W, strain vam3, active compounds read low 1.03 | S. cerevisiae deletion strains, locus YOR136W, strain idh2, active compounds read low 1.01 | S. cerevisiae deletion strains, locus YOR144C, strain elg1, active compounds read low 1.02 | S. cerevisiae deletion strains, locus YOR184W, strain ser1, active compounds read low 1.03 | S. cerevisiae deletion strains, locus YOR231W, strain MKK1, active compounds read low 0.993 | S. cerevisiae deletion strains, locus YOR265W, strain rbl2, active compounds read low 1.02 | S. cerevisiae deletion strains, locus YOR270C, strain vph1, active compounds read low 1.07 | S. cerevisiae deletion strains, locus YOR290C, strain snf2, active compounds read low 1.05 | S. cerevisiae deletion strains, locus YOR316C, strain cot1, active compounds read low 1.02 | S. cerevisiae deletion strains, locus YPL051W, strain arl3, active compounds read low 1 | S. cerevisiae deletion strains, locus YPL055C, strain LGE1, active compounds read low 1.07 | S. cerevisiae deletion strains, locus YPL078C, strain atp4, active compounds read low 1.03 | S. cerevisiae deletion strains, locus YPL106C, strain sse1, active compounds read low 1.02 | S. cerevisiae deletion strains, locus YPL240C, strain hsp82, active compounds read low 1.03 | S. cerevisiae deletion strains, locus YPL241C, strain CIN2, active compounds read low 1.01 | S. cerevisiae deletion strains, locus YPL256C, strain CLN2, active compounds read low 0.992 | S. cerevisiae deletion strains, locus YPR119W, strain clb2, active compounds read low 1.01 | S. cerevisiae deletion strains, locus YPR141C, strain kar3, active compounds read low 1.01 | S. cerevisiae deletion strains, locus YPR163C, strain tif3, active compounds read low 1.02 | S. cerevisiae deletion strains, locus YPR167C, strain met16, active compounds read low 1.01 | S. cerevisiae deletion strains, strain wtn01, active compounds read low 1.03 | S. cerevisiae strains, strain wild type, active compounds read low 1.02
